This passage reports growth results from PubChem BioAssay (NCI).

The structures appear in SMILES notation. Compounds without any hit were thinned out: in the full panel of roughly 83,000, 20% have a hit.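 Step 1: grow cells in 96-well plates. Step 2: add test compound at a single concentration. Step 3: incubate 48 h. Step 4: record percent growth.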 A number with no mark means an inactive call. Activity calls are given as the source filed them. How the source made its calls: active means growth percent below 10; inactive means the rest.

Some test systems named below: DU-145 prostate; K-562 leukemia; MALME-3M melanoma; MDA-MB-231 breast; RXF 393 renal; SF-268 CNS; SF-295 CNS; SF-539 CNS; UACC-257 melanoma; M14 melanoma; HCT-15 colon; HT29 colon; SNB-75 CNS; SNB-19 CNS; U251 CNS; PC-3 prostate; SK-MEL-5 melanoma; UACC-62 melanoma; LOX IMVI melanoma; SK-MEL-28 melanoma.
What all share (assay): NCI-60 one-dose screen, 48 h (100 = growth as untreated, 0 = no growth, -100 = all killed)
What all share (settings): 10 µM unless noted

For the compound `COc1c(-c2cc(-c3ccc(C)o3)[nH]c(=O)n2)c(O)cc2occc12`, the growth with DU-145 prostate is 78.2%; with K-562 leukemia it was 16.8%; with MALME-3M melanoma, 69.2%; in the assay with MDA-MB-231 breast it was 70.8%; with RXF 393 renal it was 56.3%; with SF-268 CNS, 69.8%. Moreover, the growth was 77.6% in the assay with SF-295 CNS; 69.9% in the assay with SF-539 CNS; 78.7% in the assay with UACC-257 melanoma; 44.7% in the assay with M14 melanoma; 32.6% with HCT-15 colon; 96% with HT29 colon. For the same compound, the growth is 50% in the assay on SNB-75 CNS; 65.9% in the assay with SNB-19 CNS; 63.5% in the assay on U251 CNS; 69.4% in the assay on PC-3 prostate; 76.8% with SK-MEL-5 melanoma; 48.1% in the assay on UACC-62 melanoma. Besides, the growth in the assay with LOX IMVI melanoma was 58.2%.
Consider `CC(C)[C@H](CN)NC[C@H](C)NS(=O)(=O)c1ccc(C(C)(C)C)cc1`, for which the growth in the assay with DU-145 prostate is 105%; in the assay on K-562 leukemia, 85.7%; with MALME-3M melanoma, 97.8%; in the assay on MDA-MB-231 breast, 117%; in the assay with RXF 393 renal, 89.9%; in the assay with SF-268 CNS it was 93.5%. Moreover, the growth in the assay on SF-295 CNS was 104%; in the assay with SF-539 CNS, 96.9%; with UACC-257 melanoma, 96.4%; in the assay with M14 melanoma, 97.3%; with HCT-15 colon it was 99.3%; with HT29 colon, 65.5%. In addition, the growth was 84.2% in the assay on SNB-75 CNS; 111% with SNB-19 CNS; 87.1% with U251 CNS; 83.5% with PC-3 prostate; 86.8% in the assay with SK-MEL-5 melanoma; 111% with UACC-62 melanoma. Further, in the assay on LOX IMVI melanoma, the growth was 99.9%.
In the case of `CN(C)c1ccc(/C=C(\C#N)c2nc3ccccc3n2C)cc1`, the growth with DU-145 prostate was 25.7%; in the assay on K-562 leukemia it was 32%; in the assay on MALME-3M melanoma it was 61.7%; in the assay on MDA-MB-231 breast it was 48.8%; with RXF 393 renal, 3.51% (active); with SF-268 CNS, 52.6%. Further, the growth with SF-295 CNS is 13.1%; with SF-539 CNS, 11.6%; with UACC-257 melanoma, 43.9%; with M14 melanoma, 34.4%; in the assay on HCT-15 colon, 28.5%; in the assay on HT29 colon, 13.7%. The growth is 7.56% (active) in the assay with SNB-75 CNS; 68.6% in the assay on SNB-19 CNS; 30.3% with U251 CNS; 35.7% in the assay on PC-3 prostate; 14.5% in the assay with SK-MEL-5 melanoma; 35% in the assay with UACC-62 melanoma. Besides, in the assay with LOX IMVI melanoma, the growth was 46.2%.
Turning to `O=C(/C=C/c1cccc([N+](=O)[O-])c1)c1ccc(Nc2nc(N3CCCCC3)nc(N3CCCCC3)n2)cc1`, the growth is 98.7% with DU-145 prostate; 97.7% in the assay on K-562 leukemia; 118% with MALME-3M melanoma; 103% in the assay with MDA-MB-231 breast; 100% in the assay on RXF 393 renal; 97.5% with SF-268 CNS. Also, the growth was 93.2% with SF-295 CNS; 99.6% in the assay with SF-539 CNS; 97.4% in the assay with UACC-257 melanoma; 98% in the assay on M14 melanoma; 87.6% with HCT-15 colon; 88.6% in the assay with HT29 colon. Moreover, the growth in the assay with SNB-75 CNS is 101%; in the assay with SNB-19 CNS it was 100%; in the assay on U251 CNS, 95.2%; with PC-3 prostate, 89.3%; in the assay with SK-MEL-5 melanoma, 97.6%; in the assay on UACC-62 melanoma, 91%. Also, the growth in the assay with LOX IMVI melanoma is 92.9%.
For the compound `CCN(CC)CCCC(C)Nc1cnc(C(=O)Nc2cc(C)cc3cccnc23)cn1` (centres undefined), the growth in the assay with DU-145 prostate was 80.7%; in the assay on K-562 leukemia it was 25.9%; in the assay on MALME-3M melanoma it was 107%; with MDA-MB-231 breast it was 89.2%; in the assay on RXF 393 renal it was 72.3%; in the assay on SF-268 CNS, 66.1%. The growth is 98.9% in the assay on SF-295 CNS; 86.9% with SF-539 CNS; 71.7% in the assay with UACC-257 melanoma; 98.6% in the assay on M14 melanoma; 59.9% with HCT-15 colon; 37.3% in the assay with HT29 colon. The growth in the assay on SNB-75 CNS is 78.3%; with SNB-19 CNS, 89.2%; in the assay on U251 CNS, 78.4%; with PC-3 prostate, 83.1%; in the assay on SK-MEL-5 melanoma it was 83.1%; in the assay with UACC-62 melanoma, 98.6%. Moreover, in the assay on LOX IMVI melanoma, the growth was 87%.
For the compound `C/C=C(\C)C(C(=O)NC1CCCCC1)N(C(=O)C1CCc2cc(F)ccc2O1)c1ccc([N+](=O)[O-])cc1` (centres undefined), the growth was 105% in the assay with DU-145 prostate; 80.7% in the assay on K-562 leukemia; 92.4% with MALME-3M melanoma; 77.7% with MDA-MB-231 breast; 98.4% in the assay with RXF 393 renal; 87% in the assay on SF-268 CNS. Further, the growth is 82.5% in the assay on SF-295 CNS; 92.8% in the assay on SF-539 CNS; 93% with UACC-257 melanoma; 82.4% in the assay with M14 melanoma; 74% with HCT-15 colon; 74.4% in the assay with HT29 colon. For the same compound, the growth with SNB-75 CNS is 72.8%; in the assay with SNB-19 CNS, 85.7%; in the assay on U251 CNS, 93.1%; in the assay on PC-3 prostate, 72.7%; in the assay on SK-MEL-5 melanoma, 42.1%; in the assay on UACC-62 melanoma, 70.1%. Also, in the assay with LOX IMVI melanoma, the growth is 87.7%.
Turning to `CCOC(=O)C1=C(C)NC(SCc2nnc(-c3ccc(Cl)cc3)o2)=NC1c1ccc(Cl)cc1` (centres undefined), the growth in the assay with DU-145 prostate was 87.2%; in the assay on K-562 leukemia, 55.8%; in the assay on MALME-3M melanoma, 81.7%; with MDA-MB-231 breast, 62.7%; in the assay with RXF 393 renal, 67.7%; with SF-268 CNS, 86%. The growth in the assay on SF-295 CNS was 74.1%; with SF-539 CNS it was 87.7%; in the assay with UACC-257 melanoma it was 86.9%; in the assay with M14 melanoma, 69.3%; in the assay with HCT-15 colon, 67.6%; with HT29 colon, 75.2%. For the same compound, the growth in the assay with SNB-75 CNS was 73.7%; in the assay on SNB-19 CNS, 73%; in the assay on U251 CNS it was 73.9%; with PC-3 prostate, 48.8%; in the assay with SK-MEL-5 melanoma, 40.9%; with UACC-62 melanoma, 49.9%. Moreover, the growth is 76.9% in the assay on LOX IMVI melanoma and 79.8% with SK-MEL-28 melanoma.
As to `Nc1nc(N)c2c(n1)NC(c1sc(Cl)nc1Cl)CC(c1ccc3c(c1)OCO3)=N2` (centres undefined), the growth with DU-145 prostate is 35.3%; with K-562 leukemia, 16.9%; in the assay on MALME-3M melanoma it was 28.8%; in the assay with MDA-MB-231 breast, 48.8%; with RXF 393 renal it was -1.6% (active); in the assay on SF-268 CNS it was 38.8%. Moreover, the growth in the assay with SF-295 CNS is 18.5%; in the assay with SF-539 CNS it was -14.9% (active); in the assay with UACC-257 melanoma, 39.2%; with M14 melanoma, 18.1%; with HCT-15 colon it was 23.9%; in the assay with HT29 colon, 5.28% (active). The growth in the assay with SNB-75 CNS was -1.52% (active); in the assay on SNB-19 CNS, 36.8%; in the assay on U251 CNS, 10.4%; in the assay with PC-3 prostate, 48.8%; in the assay on SK-MEL-5 melanoma it was 11%; in the assay on UACC-62 melanoma, 40.1%. Moreover, the growth was 40.3% in the assay with LOX IMVI melanoma and 57% in the assay with SK-MEL-28 melanoma.
